Peg3 prom inh: reduces Peg3 promoter-driven luciferase expression in HeLa; inhibition, % at 20 µM; 1.7% of 360,000 active; HeLa PEG-Prom luciferase reporter, luminescence, overnight;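 active = inhibition of at least 50% at 20 µM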
MITF TRPM1 inh: inhibitors of MITF-driven TRPM1 promoter in melanoma cells. inhibition, % at 12.5 µM. SK-MEL-5 TRPM1 promoter luciferase, 24 h. AID 488899. 0.83% of 330,000 active;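 active = mean inhibition across replicates of 60% or more, whatever share of single replicates reaches that level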
KKLEB cytotox: reduces viability of KKLEB cystic fibrosis airway cells | AID 602141 | activity change (cytotoxicity), % at 5 µM | KKLEB CF airway cells viability, ATPlite luminescence, overnight; active compounds read low; cells stimulated with P. aeruginosa culture filtrate | 0.36% of 360,000 active;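 active = corrected activity change at or below -50% at 5 µM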
HIF-2a inh: blocks HIF-2a reporter activity; 786-0 RCC cells HIF-2a reporter, luciferase luminescence, overnight; inhibition, % at 18.8 µM; 0.72% of 360,000 active;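 active = inhibition of the luminescence signal of 40% or more relative to plate controls, in a single-dose primary screen at 18.75 µM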
ABHD5-PLIN5 inh: ABHD5-PLIN5 protein interaction inhibition. Q00G26+Q8WTS1. Split G. princeps luciferase complementation, luminescence, 4 h. inhibition, % at 4 µM. 0.78% of 360,000 active;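 active = inhibition above the mean inhibition across every tested compound plus 3 SD, cut at about 22% in these data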;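 note: 0% = DMSO only wells and the 100% control is not disclosed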
Target sequence (Q00G26 whole entry, looked up): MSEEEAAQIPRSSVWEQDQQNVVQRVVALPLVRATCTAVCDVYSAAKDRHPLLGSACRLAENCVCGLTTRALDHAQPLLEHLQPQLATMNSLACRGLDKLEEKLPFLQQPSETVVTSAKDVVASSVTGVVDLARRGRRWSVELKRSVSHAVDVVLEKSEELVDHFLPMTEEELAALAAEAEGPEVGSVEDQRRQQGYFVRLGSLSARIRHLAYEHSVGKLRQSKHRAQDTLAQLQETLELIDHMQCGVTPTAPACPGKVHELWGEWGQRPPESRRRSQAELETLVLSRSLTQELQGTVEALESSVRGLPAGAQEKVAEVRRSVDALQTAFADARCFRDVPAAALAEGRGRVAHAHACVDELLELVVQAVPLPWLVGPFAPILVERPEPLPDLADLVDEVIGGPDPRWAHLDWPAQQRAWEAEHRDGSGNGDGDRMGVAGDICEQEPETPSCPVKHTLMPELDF
Target sequence (Q8WTS1 whole entry, looked up): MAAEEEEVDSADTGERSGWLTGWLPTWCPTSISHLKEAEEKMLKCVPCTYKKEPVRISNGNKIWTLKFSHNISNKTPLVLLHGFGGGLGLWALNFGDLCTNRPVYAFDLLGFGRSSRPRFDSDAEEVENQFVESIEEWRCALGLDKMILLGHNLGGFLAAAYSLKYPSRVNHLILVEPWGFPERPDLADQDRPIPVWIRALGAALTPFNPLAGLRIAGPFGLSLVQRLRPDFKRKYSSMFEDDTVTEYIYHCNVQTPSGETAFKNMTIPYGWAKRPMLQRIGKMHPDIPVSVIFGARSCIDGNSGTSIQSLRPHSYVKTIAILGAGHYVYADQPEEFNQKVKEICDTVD
CF NFkB inh: inhibitors of cystic fibrosis induced NF-kB; AID 588850; 0.86% of 360,000 active; inhibition, % at 5 µM; KKLEB NF-kB-GFP reporter, PAF-induced, GFP fluorescence overnight;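 active = at least 50% inhibition at 5 µM, scaled per plate between neutral and stimulator controls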;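 note: PAF is a Pseudomonas aeruginosa culture filtrate used as stimulus; plate controls were PAF-stimulated DMSO wells for no effect and unstimulated DMSO wells for full effect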
* = called active by the depositor; . = no result given. This is a sample that favours compounds with a hit; in the whole collection about 3% have one here.

SMILES	Peg3 prom inh	MITF TRPM1 inh	KKLEB cytotox	HIF-2a inh	ABHD5-PLIN5 inh	CF NFkB inh
CCN(CC)CCNc1ccc(CO)c2sc3ccccc3c(=O)c12	58*	29	-4	43*	10	-58
COc1cccc(-c2sc3ccc(OC)cc3c2-c2ccc(C(N)=O)cc2)c1	6	4	2	23	0	17
CN(C)S(=O)(=O)c1cccc(NC(=S)N/N=C/c2cc(Br)ccc2O)c1	54*	67*	4	-5	4	6
CC(=O)Nc1cccc(-c2ccnc3c2CC(C(=O)Nc2cccc(Oc4ccccc4)c2)O3)c1 (stereo unspecified)	51*	.	5	22	-4	-16
O=C(Oc1ccc2c(-c3ccccc3)cc(=O)oc2c1)C1CCCCC1	-11	9	5	-42	6	27
CC(C)c1ccc(NC(=O)Nc2nc(C(N)C(C)C)cs2)cc1 (stereo unspecified)	96*	.	-13	-10	4	8
CCOC(=O)N1CCC(N2C(=O)c3ccccc3C2Nc2ccc3c(C)cc(=O)oc3c2)CC1 (stereo unspecified)	-7	10	-16	-1	1	1
COc1ccc(C)cc1N=Nc1ccc(O)c2ncccc12	49	72*	-7	22	9	10
O=C1/C(=C/c2ccccc2)SC(=S)N1CC(=O)N1CCCCC1c1cccnc1 (stereo unspecified)	59*	-49	-14	73*	9	34
Fc1ccccc1OCCCCN1CCCCC1	-6	.	-14	7	-8	7
CC(=O)Oc1c(C)cc(Cl)cc1C(=O)Nc1ccc([N+](=O)[O-])cc1Cl	-13	53	-78*	-157	2	63*
O=S(=O)(O)c1cccc2c(N=Nc3ccc(O)c4ncccc34)cccc12	1	13	3	3	36*	-3
Cn1cc(/C=C2/SC(=O)N(CC(=O)Nc3ccc4c(c3)OCO4)C2=O)c2ccccc21	17	7	-66*	-9	6	58*
CCOc1cc(/C=C/c2nc3cc(C)c(C)cc3s2)ccc1OCC(=O)N1CCOCC1	-11	3	-10	-21	2	-14
CCOC(=O)C1CCN(C(=O)c2ccc(OCC(=O)Nc3ccc(OCC)cc3)c(OC)c2)CC1	11	10	-2	9	-4	-3
COc1ccc(NC(=O)c2cc(-c3ccncc3)nc3ccc(Br)cc23)cc1OC	94*	49	-11	12	9	-12
COc1ccc(NC(=O)c2cc(-c3ccc(C)o3)nc3ccccc23)cc1OC	-87	-53	4	-70	34*	-4
Cc1cccnc1NC(=O)c1ccc(NS(=O)(=O)/C=C/c2ccccc2)cc1	7	3	4	6	-5	20
O=C(N=Nc1c(O)[nH]c2ccc(Br)cc12)c1cc(-c2cccs2)nc2ccccc12	60*	47	-4	-15	0	-1
COc1cc2ccccc2cc1C(=O)O	6	-11	-7	7	0	-18
CCOC(=O)c1cc2c(=O)n3cccc(C)c3nc2n(CCCOC)c1=NC(=O)c1cccnc1	25	5	-7	17	4	-1
Cc1cc(C)c(NC(=O)Cn2c(=O)n(Cc3ccco3)c(=O)c3ccccc32)c(C)c1	14	-2	10	-4	43*	-14
COc1ccc(CCNCc2ccc(-c3ccccc3)cc2)cc1OC	87*	-1	-9	9	0	11
Cc1cccc(NC(=O)c2cc3c(=O)n4ccccc4nc3n(CC(C)C)c2=N)c1	54*	22	-30	-3	0	-1
CCOc1ccc(NC(=O)CN(C)C(=O)c2ccc3c(c2)C(=O)N(CCC(C)C)C3=O)cc1OCC	-6	7	-2	17	-4	-6
SMILES	Peg3 prom inh	MITF TRPM1 inh	KKLEB cytotox	HIF-2a inh	ABHD5-PLIN5 inh	CF NFkB inh
CCN1CCN(c2c(Cl)cccc2NC(=O)c2ccc([N+](=O)[O-])o2)CC1	52*	102*	-12	-2	1	50
Cc1ccc(O)c(NC(=S)NC(=O)/C=C/c2ccco2)c1	-134	-27	-24	-205	-2	12
NC(=O)c1oc2ccccc2c1NC(=O)c1ccc([N+](=O)[O-])o1	109*	83*	-24	16	0	62*
Cc1c(CCC(=O)NCCCC(=O)O)c(=O)oc2cc3oc4c(c3cc12)CCCC4	-69	31	4	72*	7	-7
COc1ccc2oc(-c3ccc(NC(=O)c4ccc(N5CCOCC5)c([N+](=O)[O-])c4)cc3)nc2c1	29	3	-60*	19	-5	54*
O=C(Nc1ccc(Cl)cn1)C1CCCN(c2ncnc3c2nc2n3CCCCC2)C1 (stereo unspecified)	56*	2	9	12	2	-8
C=CCN1C(=O)/C(=C/C(=O)OC)S/C1=N\NC(=O)c1ccccc1	7	.	-10	25	23*	13
CC(=O)NCCOC(=O)c1nn(Cc2ccccc2)c(=O)c2ccccc12	9	17	6	16	7	3
COc1cc(NC(=O)c2ccnc(N)c2)cc(C(=O)Nc2cccc(C(F)(F)F)c2)c1	-51	-25	10	-113	3	-2
COc1ccccc1-c1ncn(Cc2cccc(-c3ccccc3)c2)c1-c1cc(C)cc(C)c1	.	.	.	-23	-7	.
C#CCOCCOCCOCCNc1nc(N2CCN(C(=O)CCCCCCCCCCNC(=O)Cn3cc(C[C@@H](C)O)nn3)CC2)nc(N2CCN(C(=O)CCCCCCCCCCNC(=O)[C@@H](CCSC)n3cc(CCO)nn3)CC2)n1	-70	79*	-10	-4	11	15
O=[N+]([O-])c1ccc(N2CCN(Cc3ccccc3)CC2)s1	-1	-10	2	9	11	-3
CN(C)c1ccc(CNC(=O)C2Cc3c(-c4cccc(C(N)=O)c4)ccnc3O2)cc1 (stereo unspecified)	3	.	-6	7	2	6
CC(C)C(=O)Nc1ccc(C(=O)N/N=C/c2cc(Br)cc(Br)c2O)cc1	58*	17	-4	13	-2	13
CC(N)c1csc(NC(=O)Nc2cccc(C(F)(F)F)c2)n1 (stereo unspecified)	78*	.	-18	10	6	19
c1ccc(CCNCCCOc2cccc3ccccc23)cc1	50*	-2	6	12	5	22
OCCNc1c2ccccc2nc2c(F)c(F)c(F)c(F)c12	101*	81*	-8	97*	5	9
C[C@@H]1NC(=O)N[C@@H]1CCCCCC(=O)O	12	-6	-64*	6	-1	-11
Cc1cc2nc3n(c2cc1C)CC1CC(C(=O)NCc2ccco2)N(C)C31 (stereo unspecified)	-7	5	19	-1	0	-5
